Experimental data from ChEMBL document CHEMBL3988442, “University of Dundee, Small-Polar-MMV Screening Library” (2021).
For some of these results: Measured potencies and affinities stand elsewhere.

Experiments:
Set-up in all cases: scale not given: direction of the effect not stated beside the values
[1] = target: Protein translocase subunit SecA (Escherichia coli (strain K12)) (UniProt P10408); experiment: Assay to Identify E. coli SecA ATPase Inhibitors; assay type: functional; details: 30 µM
Protein translocase subunit SecA (Escherichia coli (strain K12)), sequence (P10408 whole entry): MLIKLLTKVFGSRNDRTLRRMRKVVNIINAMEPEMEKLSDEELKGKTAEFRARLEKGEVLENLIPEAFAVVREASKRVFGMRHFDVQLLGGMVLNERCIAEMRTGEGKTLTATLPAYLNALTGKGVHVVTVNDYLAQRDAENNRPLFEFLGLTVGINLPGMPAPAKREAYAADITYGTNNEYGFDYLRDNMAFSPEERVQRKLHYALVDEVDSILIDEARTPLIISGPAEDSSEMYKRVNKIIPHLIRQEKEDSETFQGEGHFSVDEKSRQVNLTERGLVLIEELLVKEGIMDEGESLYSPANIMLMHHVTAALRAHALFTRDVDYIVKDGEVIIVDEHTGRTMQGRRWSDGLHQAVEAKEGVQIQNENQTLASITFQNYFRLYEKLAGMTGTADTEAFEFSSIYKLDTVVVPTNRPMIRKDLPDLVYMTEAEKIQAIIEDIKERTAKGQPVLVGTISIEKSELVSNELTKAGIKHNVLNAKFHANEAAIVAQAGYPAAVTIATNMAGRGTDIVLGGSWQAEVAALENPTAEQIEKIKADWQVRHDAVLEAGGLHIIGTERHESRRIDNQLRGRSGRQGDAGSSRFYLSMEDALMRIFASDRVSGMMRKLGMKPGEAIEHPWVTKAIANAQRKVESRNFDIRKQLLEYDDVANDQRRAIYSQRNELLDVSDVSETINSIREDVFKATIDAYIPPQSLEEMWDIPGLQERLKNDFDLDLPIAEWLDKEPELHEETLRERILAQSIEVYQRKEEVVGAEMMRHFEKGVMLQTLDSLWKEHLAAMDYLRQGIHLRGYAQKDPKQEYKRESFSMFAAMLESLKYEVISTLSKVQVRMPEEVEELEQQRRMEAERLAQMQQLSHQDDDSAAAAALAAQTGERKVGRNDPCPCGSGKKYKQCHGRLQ

[2] = target: T1, Ubiquitin-activating enzyme e1, putative (Leishmania donovani (strain BPK282A1)) (UniProt E9BSI1); experiment: Leishmania donovani Ubiquitin Activating Enzyme (LdE1); assay type: functional; details: 30 µM
T1 sequence (whole entry): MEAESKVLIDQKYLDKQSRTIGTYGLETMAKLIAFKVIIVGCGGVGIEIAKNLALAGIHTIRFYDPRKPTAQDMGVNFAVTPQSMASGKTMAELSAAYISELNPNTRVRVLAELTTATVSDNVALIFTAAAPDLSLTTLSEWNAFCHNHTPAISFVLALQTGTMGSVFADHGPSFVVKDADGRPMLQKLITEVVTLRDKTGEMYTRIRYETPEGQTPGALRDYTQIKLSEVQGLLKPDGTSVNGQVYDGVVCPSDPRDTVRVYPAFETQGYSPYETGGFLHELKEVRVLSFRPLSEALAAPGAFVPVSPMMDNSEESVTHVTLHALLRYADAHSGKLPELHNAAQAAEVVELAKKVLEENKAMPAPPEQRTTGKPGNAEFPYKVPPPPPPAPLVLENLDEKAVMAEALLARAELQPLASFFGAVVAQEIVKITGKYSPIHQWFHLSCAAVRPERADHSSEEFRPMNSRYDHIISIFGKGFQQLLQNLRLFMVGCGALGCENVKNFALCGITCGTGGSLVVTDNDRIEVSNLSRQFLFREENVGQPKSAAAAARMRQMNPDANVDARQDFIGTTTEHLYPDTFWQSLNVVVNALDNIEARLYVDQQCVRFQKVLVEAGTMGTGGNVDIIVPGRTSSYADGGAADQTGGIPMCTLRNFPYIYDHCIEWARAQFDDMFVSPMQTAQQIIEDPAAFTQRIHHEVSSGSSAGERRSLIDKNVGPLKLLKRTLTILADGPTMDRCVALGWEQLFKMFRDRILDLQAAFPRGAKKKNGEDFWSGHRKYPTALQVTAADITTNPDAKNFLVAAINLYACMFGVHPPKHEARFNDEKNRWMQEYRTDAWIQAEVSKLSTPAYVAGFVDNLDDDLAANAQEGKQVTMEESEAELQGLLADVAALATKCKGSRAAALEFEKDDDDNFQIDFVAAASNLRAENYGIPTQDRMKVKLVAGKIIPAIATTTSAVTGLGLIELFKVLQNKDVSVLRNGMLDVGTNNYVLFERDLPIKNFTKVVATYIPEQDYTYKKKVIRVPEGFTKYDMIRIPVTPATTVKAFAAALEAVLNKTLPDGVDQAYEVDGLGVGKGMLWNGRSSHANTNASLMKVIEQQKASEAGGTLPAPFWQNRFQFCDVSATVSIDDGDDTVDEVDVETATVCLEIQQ

[3] = target: AMP-activated protein kinase, AMPK (Homo sapiens) (UniProt P54646+O43741+P54619+Q9UGJ0+Q9Y478+Q13131+Q9UGI9); experiment: AMP-dependent Kinase enzyme assay. An in vitro enzyme assay that detects ADP turnover that is directly proportional to AMPK activity. This uses naive AMPK that is activated during the assay with MK-8722; assay type: functional; details: 30 µM
[4] = target: Sialic acid-binding Ig-like lectin 9 (Homo sapiens) (UniProt Q9Y336); experiment: Hs-Siglec9 ALPHAscreen SOP 20170721; details: 10 µM
Sialic acid-binding Ig-like lectin 9 (Homo sapiens), sequence (Q9Y336 whole entry): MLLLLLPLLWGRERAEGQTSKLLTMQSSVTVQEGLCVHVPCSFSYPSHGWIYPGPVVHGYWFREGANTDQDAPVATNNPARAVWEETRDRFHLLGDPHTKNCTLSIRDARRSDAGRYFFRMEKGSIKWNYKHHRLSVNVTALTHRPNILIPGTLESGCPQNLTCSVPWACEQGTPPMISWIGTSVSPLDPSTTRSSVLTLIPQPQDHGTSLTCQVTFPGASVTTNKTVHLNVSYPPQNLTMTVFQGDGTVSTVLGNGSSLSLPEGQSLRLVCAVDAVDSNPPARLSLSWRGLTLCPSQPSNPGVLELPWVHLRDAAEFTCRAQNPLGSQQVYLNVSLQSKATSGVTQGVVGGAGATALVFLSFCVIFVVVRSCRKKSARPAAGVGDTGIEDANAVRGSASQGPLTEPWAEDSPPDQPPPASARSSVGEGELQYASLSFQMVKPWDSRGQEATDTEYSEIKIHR

Trypanosoma cruzi = experiment: Trypanosoma cruzi phosphomannomutase and mannose-1-phosphate guanylyltransferase assay; assay type: functional; details: 10 µM
[5] = target: T2, Arginase-2, mitochondrial (Homo sapiens) (UniProt P78540); experiment: in vitro enzyme assay to detect the production of urea directly proportional to the activity of Arginase II; assay type: functional; details: 33.3 µM; note: in the data most compounds retested in dose-response had high values
T2 sequence (whole entry): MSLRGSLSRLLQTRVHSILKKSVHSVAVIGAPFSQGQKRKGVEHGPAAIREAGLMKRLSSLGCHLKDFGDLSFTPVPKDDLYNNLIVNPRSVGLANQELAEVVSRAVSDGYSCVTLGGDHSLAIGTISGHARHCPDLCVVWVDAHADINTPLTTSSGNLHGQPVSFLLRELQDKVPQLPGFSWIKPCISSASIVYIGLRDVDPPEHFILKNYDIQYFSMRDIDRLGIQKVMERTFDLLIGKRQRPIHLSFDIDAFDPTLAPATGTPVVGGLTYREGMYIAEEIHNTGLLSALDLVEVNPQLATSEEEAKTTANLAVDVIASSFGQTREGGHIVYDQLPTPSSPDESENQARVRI

[6] = target: T3, Proteasome subunit beta (Trypanosoma cruzi) (UniProt O96673); experiment: Trypanosoma cruzi proteasome chymotrypsin-like activity (TcProtChymo) assay.; note: in the data most compounds retested in dose-response had high values; assay type: functional; details: 9.37 µM
T3 sequence (whole entry): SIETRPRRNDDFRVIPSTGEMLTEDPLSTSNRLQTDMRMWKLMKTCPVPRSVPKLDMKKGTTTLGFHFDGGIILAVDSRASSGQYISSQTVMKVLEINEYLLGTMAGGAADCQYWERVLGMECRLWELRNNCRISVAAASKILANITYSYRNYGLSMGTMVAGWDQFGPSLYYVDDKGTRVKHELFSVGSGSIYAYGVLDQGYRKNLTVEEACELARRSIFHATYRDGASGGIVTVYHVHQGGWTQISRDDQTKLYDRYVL

Homo sapiens = species: Homo sapiens; experiment: To identify inhibition of the IFN signalling (Jak-Stat) pathway via expression of an eGFP reporter gene under the control of an IFN-stimulated response element (ISRE) containing MxA promoter.; assay type: functional; details: 30 µM
[7] = target: T4, Tyrosyl-tRNA synthetase, putative (Trypanosoma cruzi (strain CL Brener)) (UniProt Q4DSP6); experiment: Trypanosoma cruzi tyrosyl tRNA synthetase (TcYRS) _High Tyrosine SOP; assay type: functional; details: 30 µM; note: in the data most compounds retested in dose-response had high values
T4 sequence (whole entry): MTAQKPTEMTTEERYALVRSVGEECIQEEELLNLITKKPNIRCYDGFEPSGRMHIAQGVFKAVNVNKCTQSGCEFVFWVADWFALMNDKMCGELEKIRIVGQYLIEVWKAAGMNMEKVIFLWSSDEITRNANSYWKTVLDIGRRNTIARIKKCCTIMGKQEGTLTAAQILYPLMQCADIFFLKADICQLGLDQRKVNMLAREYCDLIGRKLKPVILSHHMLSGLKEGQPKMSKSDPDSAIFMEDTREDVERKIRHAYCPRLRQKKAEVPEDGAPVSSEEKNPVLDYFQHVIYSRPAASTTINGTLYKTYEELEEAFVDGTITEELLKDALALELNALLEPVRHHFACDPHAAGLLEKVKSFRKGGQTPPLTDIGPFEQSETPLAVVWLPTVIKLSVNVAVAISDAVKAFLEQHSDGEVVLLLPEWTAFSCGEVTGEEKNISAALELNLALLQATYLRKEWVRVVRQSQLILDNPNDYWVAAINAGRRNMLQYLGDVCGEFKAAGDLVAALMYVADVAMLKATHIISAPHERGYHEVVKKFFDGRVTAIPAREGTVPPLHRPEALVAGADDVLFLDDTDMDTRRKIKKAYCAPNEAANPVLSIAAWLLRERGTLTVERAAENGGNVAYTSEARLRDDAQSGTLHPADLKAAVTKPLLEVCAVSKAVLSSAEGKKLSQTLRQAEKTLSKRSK

[8] = target: T4, Tyrosyl-tRNA synthetase, putative (Trypanosoma cruzi (strain CL Brener)); experiment: Trypanosoma cruzi tyrosyl tRNA synthetase (TcYRS) SOP; assay type: functional; details: 30 µM
[9] = target: Chromo domain-containing protein 1 (Saccharomyces cerevisiae (strain ATCC 204508 / S288c) (Baker's yeast)) (UniProt P32657); experiment: ScCHD-1 Enzyme Inhibition Assay; assay type: functional; details: 30 µM; note: in the data most compounds retested in dose-response had high values
Chromo domain-containing protein 1 (Saccharomyces cerevisiae (strain ATCC 204508 / S288c) (Baker's yeast)), sequence (P32657 whole entry, the tested form may be a part): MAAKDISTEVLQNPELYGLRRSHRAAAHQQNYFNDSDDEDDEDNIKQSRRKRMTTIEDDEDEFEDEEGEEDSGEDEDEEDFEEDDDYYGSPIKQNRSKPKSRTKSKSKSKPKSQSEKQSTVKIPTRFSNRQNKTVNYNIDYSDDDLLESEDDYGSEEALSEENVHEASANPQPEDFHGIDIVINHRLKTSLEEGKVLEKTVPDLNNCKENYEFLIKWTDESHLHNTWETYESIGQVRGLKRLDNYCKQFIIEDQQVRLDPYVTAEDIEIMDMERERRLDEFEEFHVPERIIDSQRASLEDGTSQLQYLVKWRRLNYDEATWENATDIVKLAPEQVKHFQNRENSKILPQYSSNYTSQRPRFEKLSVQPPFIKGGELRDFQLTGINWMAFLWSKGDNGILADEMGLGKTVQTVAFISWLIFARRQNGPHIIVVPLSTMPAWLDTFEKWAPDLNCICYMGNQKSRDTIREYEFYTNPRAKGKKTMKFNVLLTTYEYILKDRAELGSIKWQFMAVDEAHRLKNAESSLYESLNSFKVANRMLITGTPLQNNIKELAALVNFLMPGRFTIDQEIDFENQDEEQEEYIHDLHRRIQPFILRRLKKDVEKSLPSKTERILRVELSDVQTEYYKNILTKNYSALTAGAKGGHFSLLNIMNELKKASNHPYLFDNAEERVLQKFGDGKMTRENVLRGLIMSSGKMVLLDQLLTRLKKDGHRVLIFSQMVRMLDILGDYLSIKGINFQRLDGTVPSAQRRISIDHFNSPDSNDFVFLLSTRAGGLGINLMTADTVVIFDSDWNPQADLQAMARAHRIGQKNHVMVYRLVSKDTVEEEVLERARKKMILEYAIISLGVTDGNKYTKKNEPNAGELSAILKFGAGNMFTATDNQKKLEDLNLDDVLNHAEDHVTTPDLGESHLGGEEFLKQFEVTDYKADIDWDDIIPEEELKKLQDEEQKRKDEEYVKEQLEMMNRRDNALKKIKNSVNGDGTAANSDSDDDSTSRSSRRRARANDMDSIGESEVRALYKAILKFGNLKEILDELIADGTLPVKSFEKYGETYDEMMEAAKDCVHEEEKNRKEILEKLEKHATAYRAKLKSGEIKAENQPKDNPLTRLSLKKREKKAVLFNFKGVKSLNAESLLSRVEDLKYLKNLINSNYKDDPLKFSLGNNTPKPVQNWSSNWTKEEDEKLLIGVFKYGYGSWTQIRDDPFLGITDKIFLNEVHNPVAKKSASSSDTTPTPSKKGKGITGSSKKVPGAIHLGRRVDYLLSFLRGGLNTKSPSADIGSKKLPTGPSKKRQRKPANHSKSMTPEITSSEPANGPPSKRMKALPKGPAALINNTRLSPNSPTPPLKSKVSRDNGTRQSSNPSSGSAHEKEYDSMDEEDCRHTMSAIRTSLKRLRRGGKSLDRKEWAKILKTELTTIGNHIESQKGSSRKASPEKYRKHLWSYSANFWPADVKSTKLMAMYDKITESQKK

SMILES | Percent Effect [1] | Percent Effect [2] | Percent Effect [3] | Percent Effect [4] | Percent Effect (Trypanosoma cruzi) | Percent Effect [5] | Percent Effect [6] | Percent Effect (Homo sapiens) | Percent Effect [7] | Percent Effect [8] | Percent Effect [9]
CCCc1noc(CN(C)C(=O)C2COc3ccccc3C2)n1 (stereo unspecified) | -2.56% | 7.79% | -0.0483% | 4.75% | -3.25% | -30.3% | 14.1% | -15.6% | 5.38% | 16.1% | -3.26%
Cc1nc(C)n(CC2CCCN(CC(=O)Nc3c(C)n[nH]c3C)C2)n1 (stereo unspecified) | -1.71% | 13.2% | -0.0642% | 9.58% | 3.76% | 0.766% | 8.69% | -1.17% | 5.39% | 17.1% | -9.15%
OC(COc1ccccc1)CN1CCC(c2ccn[nH]2)CC1 (stereo unspecified) | -2.35% | 15.2% | -5.68% | 0.333% | -4.82% | 3.04% | 2.05% | -21.8% | 2.46% | 13.9% | -2.28%
COc1ccc(-c2csc(N)c2C#N)cc1OC | -2.5% | 6.67% | -9.01% | 5.81% | 4.91% | -6.16% | 7.02% | 12.1% | 1.06% | 0% | -1.98%
CCc1nc(NCC(=O)N2CCOCC2)c2c(n1)c(C)nn2CC | -2.78% | 6.67% | 0.5% | 7.26% | -6.09% | -6.87% | 10.7% | -5.15% | 2.12% | 5.13% | -5.78%
CCOCCn1nc(C)cc1C(=O)N1CC[C@](C)(O)[C@H](C)C1 | -5.83% | 5.41% | -0.231% | 3.85% | -4.25% | -1.91% | 6.03% | -3.48% | 2.65% | 9.76% | -1.04%
CN(C)CCN(C)C(=O)c1cnc2c(c1)nc(-c1ccccc1Cl)n2C | -6.72% | 5.41% | -0.741% | -1.85% | -0.88% | 2.23% | -1.29% | 8.57% | 9.68% | 13.6% | -3.61%
Cc1nc(CN2CCCC(NCCc3ccccc3Cl)C2)no1 (stereo unspecified) | -4.45% | 7.59% | 4.77% | 11.6% | 2.36% | -1.14% | -3.19% | -4.21% | 5.42% | 8.86% | -0.689%
CC1CCN(S(=O)(=O)NCC2CCOc3ccccc3C2)CC1 (stereo unspecified) | -7.79% | 2.6% | 4.04% | 4.95% | -2.46% | -8.28% | 6.16% | 23.1% | 0% | 3.7% | -0.0656%
CNC(=O)Nc1cc(-c2ccccc2C)nn1CCO | -4.2% | 7.89% | -1.72% | -9.84% | -3.8% | -5.92% | 17.2% | -9.47% | 1.06% | 0% | -7.09%
Cc1ncsc1C(=O)NC1CCN(CC(=O)NCc2ccccc2)CC1 | -3.36% | 13.2% | 0.646% | 1.72% | 2.71% | -1.8% | 7.02% | -2.18% | 9.36% | 16.1% | -2.75%
